Test results: the supplement of paper PMC13380429

Assays:
[1] = test system: Vero E6 infected with SARS-CoV-2; experiment: morphology score (similarity to uninfected cells); higher = more like uninfected cells; conditions: 24 h
[2] = test system: Vero E6 infected with SARS-CoV-2; experiment: SARS-CoV-2 infection rate relative to infected DMSO; higher = more infection, active = 60 or less; conditions: 24 h

## O=C(NC1(c2ccccc2)CC1)c1c(CN2CCC(N3CCCCC3)CC2)c(-c2cccc(C(F)(F)F)c2)nc2cc(Br)ccc12 (0.833333 µM)
[1]
  morphology score: -0.235
[2]
  SARS-CoV-2 infection rate: 112% (inactive)

## NCC(=O)Nc1ccc(-n2nc(C(F)(F)F)cc2-c2ccc3c(ccc4ccccc43)c2)cc1 (0.833333 µM)
[1]
  morphology score: -0.089
[2]
  SARS-CoV-2 infection rate: 99.5% (inactive)

## COc1c(C)cnc(Cn2cnc3c(Cl)nc(N)nc32)c1C (10 µM)
[1]
  morphology score: 0.256
[2]
  SARS-CoV-2 infection rate: 98.5% (inactive)

## N.N.O=C([O-])C[O-].[Pt+2] [nedaplatin] (10 µM)
[1]
  morphology score: 0.0896
[2]
  SARS-CoV-2 infection rate: 102% (inactive)

## CC[C@H](CO)Nc1nc(NCc2ccccc2)c2ncn(C(C)C)c2n1 [roscovitine] (10 µM)
[1]
  morphology score: -0.0602
[2]
  SARS-CoV-2 infection rate: 96% (inactive)

## CCC/C=C1\OC(=O)C2=C1CCC=C2 [ligustilide] (10 µM)
[1]
  morphology score: 0.0279
[2]
  SARS-CoV-2 infection rate: 108% (inactive)

## Fc1ccc(-n2cc(CCCCN3CCC4(CC3)OCc3ccccc34)c3ccccc32)cc1 [siramesine] (0.833333 µM)
[1]
  morphology score: 0.0919
[2]
  SARS-CoV-2 infection rate: 94.5% (inactive)

## OCCN1C[C@H](O)[C@@H](O)[C@H](O)[C@H]1CO [miglitol] (10 µM)
[1]
  morphology score: 0.11
[2]
  SARS-CoV-2 infection rate: 106% (inactive)

## CCN(CC)C(=O)[C@@]1(c2ccccc2)C[C@H]1CN [milnacipran] (10 µM)
[1]
  morphology score: 0.0186
[2]
  SARS-CoV-2 infection rate: 105% (inactive)

## COc1cccc(NC(=O)/C=C/c2ccc(Cl)cc2)c1 (10 µM)
[1]
  morphology score: -0.0484
[2]
  SARS-CoV-2 infection rate: 99.5% (inactive)

## NC(=O)CN1CC(O)CC1=O (configuration not stated) [oxiracetam] (10 µM)
[1]
  morphology score: -0.00498
[2]
  SARS-CoV-2 infection rate: 107% (inactive)

## C[N+]1(C)[C@@H]2C[C@@H](OC(=O)C(O)(c3cccs3)c3cccs3)C[C@H]1[C@@H]1O[C@@H]12 [tiotropium] (10 µM)
[1]
  morphology score: 0.0776
[2]
  SARS-CoV-2 infection rate: 100% (inactive)

## Cc1[nH]c2ccc(O)cc2c1CCN [2-methyl-5-hydroxytryptamine] (10 µM)
[1]
  morphology score: 0.00237
[2]
  SARS-CoV-2 infection rate: 108% (inactive)

## Cc1cc(=O)n(-c2ccccc2)[nH]1 [N-demethylantipyrine] (10 µM)
[1]
  morphology score: 0.121
[2]
  SARS-CoV-2 infection rate: 101% (inactive)

## COc1cc2c(cc1Cc1cccc(Cl)c1F)c(=O)c(C(=O)O)cn2[C@H](CO)C(C)C [elvitegravir] (10 µM)
[1]
  morphology score: 0.0588
[2]
  SARS-CoV-2 infection rate: 107% (inactive)

## COc1cc(N2CCC(N3CCN(C)CC3)CC2)ccc1Nc1ncnc(Nc2ccccc2S(=O)(=O)C(C)C)n1 (0.833333 µM)
[1]
  morphology score: -0.0307
[2]
  SARS-CoV-2 infection rate: 71% (inactive)

## C[C@H]1C[C@@H]2[C@H]([C@@H](O)C[C@@]3(C)[C@H]2CC[C@]3(O)C(=O)COC(=O)CCC(=O)O)[C@@]2(C)C=CC(=O)C=C12 [methylprednisolone-sodium-succinate] (10 µM)
[1]
  morphology score: -0.0168
[2]
  SARS-CoV-2 infection rate: 102% (inactive)

## CC[C@@H]([C@H](C)O)n1ncn(-c2ccc(N3CCN(c4ccc(OC[C@@H]5CO[C@@](Cn6cncn6)(c6ccc(F)cc6F)C5)cc4)CC3)cc2)c1=O [posaconazole] (0.833333 µM)
[1]
  morphology score: 0.204
[2]
  SARS-CoV-2 infection rate: 102% (inactive)

## Clc1cccc(Nc2nnc(-c3ccccc3)c3ccccc23)c1 (10 µM)
[1]
  morphology score: 0.2
[2]
  SARS-CoV-2 infection rate: 94% (inactive)

## O=C1c2ccc(Nc3ccc(F)cc3F)cc2CCc2ccc(OC[C@H](O)CO)cc21 [skepinone-L] (10 µM)
[1]
  morphology score: -0.053
[2]
  SARS-CoV-2 infection rate: 113% (inactive)

## C[C@@H]1O[C@@H](O[C@@H]2[C@@H](O)[C@H](OCCc3ccc(O)c(O)c3)O[C@H](CO)[C@H]2OC(=O)/C=C/c2ccc(O)c(O)c2)[C@H](O)[C@H](O)[C@H]1O [verbascoside] (10 µM)
[1]
  morphology score: 0.0986
[2]
  SARS-CoV-2 infection rate: 104% (inactive)

## CNC(=O)CN(CCN(CCN(CC(=O)[O-])CC(=O)NC)CC(=O)[O-])CC(=O)[O-].[Gd+3] [gadodiamide] (10 µM)
[1]
  morphology score: -0.0219
[2]
  SARS-CoV-2 infection rate: 103% (inactive)

## O=C(O)C(Cl)Cl [dichloroacetate] (10 µM)
[1]
  morphology score: 0.236
[2]
  SARS-CoV-2 infection rate: 88.5% (inactive)

## O=c1oc2c(O)c(O)cc3c(=O)oc4c(O)c(O)cc1c4c23 [ellagic-acid] (10 µM)
[1]
  morphology score: 0.105
[2]
  SARS-CoV-2 infection rate: 94% (inactive)

## N#Cc1c(N(CC(=O)O)CC(=O)O)sc(C(=O)O)c1CC(=O)O [Strontium Ranelate] (10 µM)
[1]
  morphology score: -0.000723
[2]
  SARS-CoV-2 infection rate: 107% (inactive)

## Cc1[nH]nc(C(F)(F)F)c1Cc1sc2c(c1C(=O)N1C[C@](C)(O)CO1)c(=O)n(C)c(=O)n2C(C)C (10 µM)
[1]
  morphology score: 0.0405
[2]
  SARS-CoV-2 infection rate: 101% (inactive)
